This is a sample that favours compounds with a hit; in the whole collection about 7.8% have one here.
sEH inh: soluble epoxide hydrolase inhibitors, primary screen, biochemical, human sEH | Bifunctional epoxide hydrolase 2 (Homo sapiens), P34913 | recombinant human sEH enzymatic activity assay | inhibition, % at 2 µM | hit rate 0.34% among 91,000 | AID 707, 2007; in the data active = inhibition above about 80%
Target sequence (P34913 whole entry, looked up): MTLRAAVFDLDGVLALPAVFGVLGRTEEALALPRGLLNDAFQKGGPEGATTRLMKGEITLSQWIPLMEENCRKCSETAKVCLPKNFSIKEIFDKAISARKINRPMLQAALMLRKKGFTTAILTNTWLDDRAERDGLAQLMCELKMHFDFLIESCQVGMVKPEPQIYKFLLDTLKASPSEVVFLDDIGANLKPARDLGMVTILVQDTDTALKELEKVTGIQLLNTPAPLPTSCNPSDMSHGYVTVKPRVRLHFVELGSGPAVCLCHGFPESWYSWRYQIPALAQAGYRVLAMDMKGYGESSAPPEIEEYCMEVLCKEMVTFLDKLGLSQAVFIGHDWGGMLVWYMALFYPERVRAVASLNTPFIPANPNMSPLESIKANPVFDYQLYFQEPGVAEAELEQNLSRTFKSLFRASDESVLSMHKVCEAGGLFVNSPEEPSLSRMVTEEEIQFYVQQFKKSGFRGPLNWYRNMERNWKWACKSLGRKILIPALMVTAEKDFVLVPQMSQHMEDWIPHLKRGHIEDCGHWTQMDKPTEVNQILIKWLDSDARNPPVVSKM
PostGolgi ctrl: growth inhibition of yeast control strain, primary screen, counter-screen for post-Golgi transport modulator project | hit rate 5% among 98,000 | efflux-deficient yeast background strain, growth absorbance A615, 16 h | inhibition, % at 10 µM
sEH act: soluble epoxide hydrolase activators, primary screen, biochemical, human sEH; AID 717, 2007; purified human sEH enzymatic activity, activator screen; hit rate 0.04% among 91,000; activation, % at 2 µM; Bifunctional epoxide hydrolase 2 (Homo sapiens), P34913; in the data active = activation above about 37%
PostGolgi yeast: phenotypic screen on post-Golgi transport, primary screen; post-Golgi transport phenotypic cell assay; inhibition, % at 10 µM; hit rate 0.9% among 98,000;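 also: yeast cells grown in 1536-well plates; yeast grown about 18 h at 30C before absorbance read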
Cav32 inh: Cav3.2 calcium influx blockers – cell-based, Fluo-4 calcium fluorescence, FDSS, MLSMR library, primary screen; Voltage-dependent T-type calcium channel subunit alpha-1H (Homo sapiens), O95180; Cav3.2-expressing cells; hits give low values; B-score at 10 µM; hit rate 4% among 100,000;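 active = single-dose well whose peak fluorescence ratio is a statistical outlier from its plate by either plate-standardised score or position-corrected B-score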
* = called active by the depositor; . = no result shown. Rule as the data show it, unless noted: active = inhibition above about 30%; inactive = the rest.

SMILES	sEH inh	PostGolgi ctrl	sEH act	PostGolgi yeast	Cav32 inh
COc1ccc2c(c1)C(=O)[C@@H](OC(=O)NCc1ccc3c(c1)OCO3)[C@H](c1ccc(OC)c(Br)c1)O2	.	.	.	.	-0.27
O=C(CCCOc1ccc(Cl)cc1Cl)Nc1ccncc1	8	61*	-12	25	0.7
CCN(CC)c1ccc(C2N(C(=O)N3CCOCC3)CCN2S(=O)(=O)c2ccc(C)cc2)cc1 (stereo not given)	14	0	-12	6	-4.1*
COc1ccc(C(=O)n2nc(-c3ccccc3)nc2N)cc1OC	-2	5	6	0	-0.75
Cc1ccc(NCc2nc3ccccc3n2C)cc1	3	34*	-1	-1	-0.19
CCn1c(SC(C)C(=O)OC)nnc1-c1c[nH]c2ccccc12 (stereo not given)	.	13	.	0	0.98
COCCn1c(SCc2nnc(-c3ccccc3)o2)nc2sc3c(c2c1=O)CCC3	2	96*	-2	9	-2.3
CCN(c1ccc2c(c1)OCO2)S(=O)(=O)c1cc(Br)cc2c1N(C(C)=O)CC2	7	9	-4	-4	0.64
CS(=O)(=O)N1CCC(C(=O)NCCN2CCN(Cc3ccccc3)CC2)CC1	.	-3	.	31*	-0.052
O=C(c1ccco1)N1CCN(c2ncnc3scc(-c4ccccc4)c23)CC1	0	10	0	13	-0.42
COc1ccc(-c2cc(C(=O)O)c3c(C)nn(-c4ccccn4)c3n2)cc1	-10	8	14	16	.
CC(C)(C)NC(=O)C1Cc2ccccc2CN1C(=O)Nc1cccc(Cl)c1 (stereo not given)	-10	-1	8	1	-1.3
CSc1nc(NCc2ccco2)c2c3c(sc2n1)CN(C)CC3	-3	4	4	3	1.3
CCOC(=O)c1ccc(NC(=O)CC2COc3ccccc3O2)cc1 (stereo not given)	63	32*	-62	4	.
COc1ccccc1CO/N=C/NC(=O)c1c(OC)ccnc1Oc1ccc(F)cc1	-1	51*	3	-29	-0.66
CC(=O)c1ccc(Nc2nc(NCCO)nc(OC(C(F)(F)F)C(F)(F)F)n2)cc1	2	.	3	.	-0.003
COc1ccc(CNC(=O)NS(=O)(=O)c2ccc(C)cc2)cc1	.	.	.	.	0.05
CCCCCCNC(=O)CC(c1ccccc1)c1cc(Br)ccc1O (stereo not given)	5	.	-3	.	-5.9*
COCCN1C(=O)C(=O)/C(=C(/O)c2cccc(OC)c2)C1c1ccco1 (stereo not given)	-13	32*	13	-4	-1.3
Cc1cc2ncn(-c3ncnc4sc5c(c34)CCCC5)c2cc1C	3	39*	-4	-6	-5.7*
Cc1ccc(-c2ccc(/C=N/NC(=O)CN3CCCC3)o2)cc1Cl	9	19	-7	1	0.78
COc1ccc(OC)c(Nc2cc(C)nc3ccccc23)c1	-10	2	10	2	-0.095
Cc1ccc2c(CC(=O)NC3=NCCS3)coc2c1	2	33*	2	-2	-0.98
O=C(C1CC1)N1CCN=C1SCc1ccccc1Cl	2	18	-3	5	-0.28
COc1ccc(F)cc1S(=O)(=O)N1CC(C)CC(C)C1 (stereo not given)	-13	10	13	10	-1.5
SMILES	sEH inh	PostGolgi ctrl	sEH act	PostGolgi yeast	Cav32 inh
CCN(CC)S(=O)(=O)c1ccc(C(=O)NCc2nnc(SCC(=O)OC)n2C)cc1	-7	8	10	1	-3.8*
Cn1c(=O)c2c(nc(Oc3ccc4c(c3)OCO4)n2Cc2ccc(Cl)cc2)n(C)c1=O	-8	1	8	2	0.56
CC1(C2(O)CC(c3ccccc3)ON2)CCCCC1 (stereo not given)	-14	1	12	-8	-0.048
Cc1ccc(N(C(=O)C2CCCC2)C2C=CS(=O)(=O)C2)cc1 (stereo not given)	3	39*	-3	5	.
CCOc1ccc(C2/C(=C(\O)c3ccc(OC)c(OC)c3)C(=O)C(=O)N2c2cc(C)on2)cc1OC (stereo not given)	.	10	.	-4	-0.072
C=CCOC(=O)/C(=C\c1ccc(OC)cc1)NC(=O)c1ccco1	1	4	2	-3	.
O=C(Nc1ccc(Cl)cc1)N1CCC(c2nc(-c3cccs3)no2)CC1	.	44*	.	.	-3
C=CCOc1ccc(CNn2c(C)n[nH]c2=S)cc1OC	-26	1	25	-2	0.37
C=CCSC1=C(C#N)C(c2ccc(OCC)cc2)CC(=O)N1 (stereo not given)	.	5	.	-13	1.4
CC(C)(C)C(=O)NCCN1CCN(C(=O)C(C)(C)C)CC1	-1	.	4	.	0.58
Cc1ccc(C)c(N2CCN(C(c3ccc(N(C)C)cc3)c3nnnn3C(C)(C)C)CC2)c1 (stereo not given)	20	.	-18	.	-5.5*
COC(=O)C(Cc1ccc(OC(=O)c2ccc(C)cc2)cc1)N1Cc2ccccc2C1=O (stereo not given)	13	0	-12	20	0.48
Cc1cc(C)nc(NC(=NCCc2c[nH]c3ccccc23)NC(=O)c2ccco2)n1	-4	42*	4	11	0.11
CC(C)(C)NS(=O)(=O)c1ccc(CCC(=O)NCc2ccc3c(c2)OCO3)cc1	28	.	-29	.	-0.0041
O=C1[C@@H]2[C@H](C(=O)N1O)[C@H]1C=C[C@@H]2C1	-2	1	3	-15	0.89
Cc1cccc(N2CCN(C(=O)c3cc4c(=O)n(C)c5ccccc5c4n3C)CC2C)c1 (stereo not given)	.	37*	.	-2	-4.4*
CCc1cccc(NC(=O)CN(c2ccc(OC)cc2)S(=O)(=O)c2c(C)n[nH]c2C)c1	.	-1	.	5	-4.2*
C=C(C)C(=O)Nc1cccc(C2=NOC3(C2)C[C@H](C(N)=O)N(C(=O)/C=C/C)C3)c1 (stereo not given in full)	.	.	.	.	0.66
CCN(CCCNC(=O)C1CCN(S(=O)(=O)N2CCC3(CC2)OCCO3)CC1)c1ccccc1	90*	8	-90	4	0.22
O=C(C#Cc1ccccc1)c1cccc([N+](=O)[O-])c1	8	48*	-9	3	0.89
CC1Cc2ccccc2N1C(=O)CSc1nnc(CNc2ccccc2)o1 (stereo not given)	-4	37*	4	0	0.85
Cc1ccc(S(=O)(=O)N2CCC[C@H]2C(=O)OC(C)C(=O)Nc2ncc(Cl)cc2Cl)cc1 (stereo not given in full)	-9	10	7	0	0.045
c1ccc(CC2CCN(C(c3cccs3)c3nnnn3C3CCCC3)CC2)cc1 (stereo not given)	-17	12	18	-8	-3.4*
COc1ccc(C2(CN(C(C)=O)C(C)=O)CCCC2)cc1OC	-8	39*	6	1	0.5
COc1cc(=O)[nH]c(SCc2c(F)c(F)c(F)c(F)c2F)n1	4	53*	-2	11	-0.98
O=C(O)CCc1nn2c3ccccc3nc2n(CCN2CCCCC2)c1=O	-54	10	57*	-12	0.094
Cc1ccc(-c2cc(C(F)F)n3ncc(C(=O)Nc4ccc(S(=O)(=O)Nc5ccccc5C)cc4)c3n2)cc1	-8	2	8	0	-0.86
O=C(Nc1nc(-c2ccccn2)cs1)c1ccc(Cl)s1	.	24	.	37*	-1.5
O=C(Nc1ccccc1N1CCCC1)c1cc2ccccc2o1	3	39*	-2	-11	.

Assay outcomes as filed in PubChem.
